Data: PubChem BioAssay
Where “and” joins values, the source holds several entries; their conditions need not be identical. Equal entries are not always repeated. Calls of active or inactive are those of the source. Unless noted, no stated cut-off is given here; in the data, active means inhibition above about 80%; inactive means the rest.

Tests used:
[1] = hESC survival regulators, cell-based (AID 493140; call rule not given here;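 further: cells exposed to compounds for four days before counting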); details: human embryonic stem cell survival screen; stronger effect = higher value
[2] = liver-stage malaria parasite growth inhibition, primary screen, cell-based, HepG2, luciferase luminescence, HepG2 viability (AID 624349; in the data active means parasite load remaining mostly below about 12%, no sharp cut-off; inactive means mostly above about 10%;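 further: 100% = mean of DMSO negative control wells on the same plate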); details: P. berghei liver stage in HepG2, luciferase luminescence, concentration not given here; parasite load remaining: stronger effect = lower value; viability: measured here: HepG2 viability without parasites
[3] = sensitizers of A549 cells to miR-34 induction, primary screen, imaging, A549 dox-inducible miR-34, nuclei and caspase counts (AID 1347080;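 active means compounds whose cell count with miR-34 switched on is under 0.7 times the count with it off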); details: A549 miR-34 inducible, Hoechst nuclei count, 48 h
[4] = survival rescue of mitochondrial mutant cells in low glucose, primary screen, MELAS cybrids, Rieske KO mouse fibroblasts, CellTiter-Glo (AID 1508586;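 active means mean z-score across replicates of 1.96 or higher in either the MELAS or the Rieske mutant cell line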;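 further: z relative to plate mean and SD of compound and empty wells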)
[5] = LFS_MB_P medulloblastoma growth inhibition, cell-based, chromothripsis tumors, cisplatin or BGB combos (AID 1671449); details: LFS_MB_P medulloblastoma cells;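 further: cells exposed for 96 hours; 0% = vehicle DMSO and 100% = killing by high DMSO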
[6] = HDN33 neuroblastoma growth inhibition, cell-based, chromothripsis tumors, cisplatin or BGB combos (AID 1671450); details: HDN33 neuroblastoma cells, stronger effect = higher value;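 further: cells exposed to compound for four days; 0% = vehicle DMSO and 100% = cell killing by high DMSO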
[7] = ICB984 medulloblastoma cell growth inhibition, synergistic combos for chromothripsis tumors, cisplatin or BGB combos (AID 1671451; call rule not given here;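 further: cells exposed for 96 hours before readout; 0% = vehicle DMSO and 100% = killing by high DMSO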); details: ICB984 medulloblastoma cells, drug combinations, stronger effect = higher value
[8] = LFS_MB_1R medulloblastoma cell growth inhibition, synergistic combos for chromothripsis tumors, cisplatin or BGB combos (AID 1671452); details: LFS_MB_1R medulloblastoma cells, stronger effect = higher value;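 further: cells exposed for 96 hours before readout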
[9] = HTB85 osteosarcoma cell growth inhibition, synergistic combos for chromothripsis tumors, BGB or cisplatin IC20 combos (AID 1671453); details: HTB85 osteosarcoma cells, drug combinations, stronger effect = higher value;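 further: cells exposed for 96 hours before readout; 0% = vehicle DMSO and 100% = high DMSO killing control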
[10] = CRL2098 osteosarcoma cell growth inhibition, synergistic combos for chromothripsis tumors, BGB or cisplatin IC20 combos (AID 1671454); details: CRL2098 osteosarcoma cells, drug combinations, stronger effect = higher value;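 further: cells exposed for 96 h before readout; 0% = vehicle DMSO and 100% = killing by high DMSO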
[11] = HD-MB03 medulloblastoma cell growth inhibition, synergistic combos for chromothripsis tumors, BGB or cisplatin IC20 combos (AID 1671455; in the data active means inhibition above about 83%;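 further: 0% = vehicle DMSO and 100% = high DMSO as cytotoxic control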); details: HD-MB03 medulloblastoma cells, stronger effect = higher value
[12] = UWB1.289 ovarian carcinoma cell growth inhibition, synergistic combos for chromothripsis tumors, BGB or cisplatin combos (AID 1671456); details: UWB1.289 ovarian carcinoma cells, stronger effect = higher value;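 further: cells exposed to compound for four days; 0% = vehicle DMSO and 100% = killing by high DMSO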
[13] = LFS_MB_2R medulloblastoma cell growth inhibition, synergistic combos for chromothripsis tumors, cisplatin combos (AID 1671457); details: LFS_MB_2R medulloblastoma cells, stronger effect = higher value;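 further: cells exposed to compound for four days before readout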
[14] = MDA-MB-436 breast carcinoma cell growth inhibition, synergistic combos for chromothripsis tumors, BGB or cisplatin combos (AID 1671458; call rule not given here;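 further: cells exposed for 96 hours; 0% = vehicle DMSO and 100% = killing by high DMSO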); details: MDA-MB-436 breast carcinoma growth inhibition, drug combinations, stronger effect = higher value
[15] = UWB1.289_BRCA1 ovarian cancer growth, cell-based, BGB or cisplatin combinations (AID 1671459); details: UWB1.289 BRCA1 ovarian carcinoma, drug combinations, stronger effect = higher value
[16] = human astrocyte viability loss, single and combined drugs, cytotoxicity control for chromothriptic childhood tumor combination screen, cell-based, BGB or cisplatin IC20 combos (AID 1671460); details: Human astrocytes, drug combinations, stronger effect = higher value;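 further: cells exposed to compounds for 96 hours before viability readout; 0% = vehicle and 100% = killing control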
[17] = growth inhibition of BT084 medulloblastoma cells, cell-based, ICGC_MB145, cisplatin and BGB IC40 combos (AID 1671461); details: drug combinations, stronger effect = higher value;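 further: cells exposed to drugs for 96 hours; 0% = vehicle DMSO and 100% = high DMSO full killing control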
[18] = growth inhibition of RCMB18 medulloblastoma cells, cell-based, cisplatin and BGB IC40 combos (AID 1671462); details: stronger effect = higher value;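 further: cells exposed to compound for four days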
[19] = growth inhibition of CRL1545 osteosarcoma cells, cell-based, cisplatin and BGB IC20 combos (AID 1671464); details: stronger effect = higher value;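 further: cells exposed to compound for 96 hours before readout; 0% = vehicle DMSO and 100% = high DMSO killing control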
[20] = stronger effect = lower value, cell number ratio, induced over uninduced
[21] = measured here: relative caspase fold change +Dox/-Dox
[22] = measured here: total cells with miR-34 induction, stronger effect = lower value
[23] = measured here: total cells without miR-34 induction
[24] = MELAS cybrid survival, CellTiter-Glo 48 h, stronger effect = higher value
[25] = Rieske KO mouse fibroblast survival, CellTiter-Glo 72 h
[26] = measured here: combination with BGB IC40, at 0.05 µM
[27] = measured here: with BGB IC20 combination, at 0.5 µM
[28] = measured here: with cisplatin IC20 combination, at 0.5 µM
[29] = measured here: combination with cisplatin, at 0.5 µM
[30] = measured here: combination with cisplatin, at 5 µM

In the case of `CCCCC[C@H](O)/C=C/[C@@H]1[C@@H](C/C=C\CCCC(=O)O)[C@@H](O)C[C@H]1O` (tested in a mixture with another compound), the survival [1] is reported as 6.75 (inactive), the parasite load remaining [2] is reported as 74.8% (inactive) and 88.7% (inactive) and the viability [2] is reported as 111% and 88.8%. The fold change [3, 20] was 0.919 (inactive), the fold change [3, 21] was 1.17 and the cell count [3, 22] was 8520. For the same compound, the cell count [3, 23] was 9270, the z-score [4, 24] was -0.0339 (inactive) and the z-score [4, 25] was -1.21.

In the case of `CC(=O)N(CC(C)C(=O)O)c1c(I)cc(I)c(N)c1I` (configuration not stated), the survival [1] is reported as 3.33 (inactive), the parasite load remaining [2] is reported as 76.2% (inactive) and the viability [2] is reported as 95.9%. For the same compound, the fold change [3, 20] was 0.901 (inactive), the fold change [3, 21] was 1.42 and the cell count [3, 22] was 9460. The cell count [3, 23] was 10500, the z-score [4, 24] was 0.846 (inactive) and the z-score [4, 25] was 0.109.

For `O=C(O)c1cc2cccc([N+](=O)[O-])c2[nH]1`, the fold change [3, 20] was 0.946 (inactive), the fold change [3, 21] was 0.523 and the cell count [3, 22] was 8560. For the same compound, the cell count [3, 23] was 9040, the z-score [4, 24] was -0.36 (inactive) and the z-score [4, 25] was 0.315. The inhibition ([5]; at 0.5 µM, stronger effect = higher value) was -23.9% (inactive), the inhibition ([5]; measured here: combination with BGB IC20, at 0.005 µM) was -6.46% and the inhibition ([5]; measured here: combination with BGB IC40, at 0.005 µM) was -31.7%. For the same compound, the inhibition [5, 26] was -15.1%, the inhibition ([5]; measured here: combination with cisplatin, at 0.5 µM, stronger effect = higher value) was -30% and the inhibition ([5]; measured here: combination with cisplatin, at 5 µM, stronger effect = higher value) was -50.9%. The inhibition ([6]; BGB combo, at 5 µM) was -9.55%, the inhibition ([6]; at 0.5 µM) was -19.2% (inactive) and the inhibition ([6]; cisplatin combo, at 5 µM) was -1.64%. It also gave an inhibition [6, 27] of -22.3%, an inhibition [6, 28] of -18.1% and an inhibition ([6]; single agent, at 5 µM) of -9.97%. For the same compound, the inhibition ([7]; BGB IC20 combo, at 0.005 µM) was -35.7%, the inhibition ([7]; BGB IC40 combo, at 0.005 µM) was -62.5% and the inhibition ([7]; BGB IC40 combo, at 0.05 µM) was -61%. For the same compound, the inhibition ([7]; at 0.5 µM) was -39.2% (inactive), the inhibition ([7]; cisplatin combo, at 0.05 µM) was -67.4% and the inhibition ([7]; cisplatin combo, at 0.5 µM) was -58.3%. For the same compound, the inhibition ([7]; cisplatin combo, at 5 µM) was -47.8%, the inhibition ([7]; measured here: 5 uM single agent, at 5 µM) was -25.3% and the inhibition ([8]; at 0.5 µM) was -25.3% (inactive). The inhibition [8, 26] was -24.6%, the inhibition [8, 29] was -18.7% and the inhibition [8, 30] was -30.6%. For the same compound, the inhibition ([9]; at 0.5 µM) was -15.9% (inactive), the inhibition ([9]; measured here: with BGB IC20, at 0.5 µM) was -41.2% and the inhibition ([9]; measured here: with BGB IC20, at 5 µM) was -22.3%. For the same compound, the inhibition ([9]; measured here: with cisplatin IC20, at 0.5 µM) was -7.91%, the inhibition ([9]; measured here: with cisplatin IC20, at 5 µM) was -2.59% and the inhibition ([9]; single agent, at 5 µM) was -17.2%. For the same compound, the inhibition ([10]; at 0.5 µM) was -68.3% (inactive), the inhibition ([10]; measured here: combination with BGB at IC20, at 0.5 µM) was -23.9% and the inhibition ([10]; measured here: combination with cisplatin at IC20, at 0.5 µM) was -78.8%. For the same compound, the inhibition ([11]; at 0.5 µM) was -5.12% (inactive), the inhibition ([11]; measured here: combo with BGB at IC20, at 0.5 µM) was -8.83% and the inhibition ([11]; measured here: combo with cisplatin at IC20, at 0.5 µM) was 1.4%. For the same compound, the inhibition ([12]; at 0.5 µM) was -15.9% (inactive), the inhibition ([12]; measured here: inhibition with BGB combination, at 0.05 µM) was -35.8% and the inhibition ([12]; measured here: inhibition with cisplatin combination, at 0.05 µM) was 40%. The inhibition ([13]; at 0.5 µM) was -32% (inactive), the inhibition [13, 29] was -28.5% and the inhibition [13, 30] was -29.3%. The inhibition ([14]; at 0.5 µM) was -23.3% (inactive), the inhibition ([14]; measured here: BGB combination, at 0.5 µM) was -25% and the inhibition ([14]; measured here: BGB combination, at 5 µM) was -42.9%. For the same compound, the inhibition ([14]; measured here: cisplatin combination, at 0.5 µM) was -25.6%, the inhibition ([14]; measured here: cisplatin combination, at 5 µM) was -40.6% and the inhibition ([15]; BGB combination, concentration series, at 5 µM) was -18.8%. For the same compound, the inhibition ([15]; at 0.5 µM) was -21.8% (inactive), the inhibition ([15]; cisplatin combination, concentration series, at 5 µM) was -8.12% and the inhibition ([16]; at 0.5 µM) was -16% (inactive). The inhibition ([16]; measured here: combo with BGB IC20, at 0.5 µM) was -13.8%, the inhibition ([16]; measured here: combo with cisplatin IC20, at 0.5 µM) was -5.7% and the inhibition ([17]; at 0.5 µM) was -15.5% (inactive). It also gave an inhibition ([17]; cisplatin combination, at 0.5 µM) of -11.3%, an inhibition ([17]; cisplatin combination, at 5 µM) of -2.07% and an inhibition ([17]; measured here: BGB IC40 combination 0.05 uM, at 0.05 µM) of -9.88%. The inhibition ([17]; single agent, at 5 µM) was -23.7%, the inhibition ([18]; at 0.5 µM) was -11.6% (inactive) and the inhibition ([18]; cisplatin combo, at 5 µM) was 27.1%. It also gave an inhibition ([18]; measured here: BGB IC40 combination, at 0.05 µM) of -14.6%, an inhibition [18, 29] of 5.09% and an inhibition ([18]; single agent, at 5 µM) of -41.3%. The inhibition ([19]; at 0.5 µM) was -22.4% (inactive), the inhibition [19, 27] was -10% and the inhibition [19, 28] was -28.5%. The inhibition ([19]; single agent, at 0.05 µM) was 22.7% and the inhibition ([19]; single agent, at 5 µM) was -25.9%.
